Reference: PubChem BioAssay AID1159580 (chemical genetic matrix, 2015)
About 2,000 (36%) of roughly 5,500 compounds were called active. Inconclusive results (about 18%) are left out. Rule as the data show it: active = normalized growth mostly below about 0.91 (no sharp cut-off); inconclusive = no clear call, values can overlap the other calls; inactive = mostly above about 0.92. The list shows a part of the results.

Test: chemical genetic growth profiling, strain panel (AID 1159580);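 also: tested at 20 µM; growth read once vehicle control cultures reached saturation at 30 °C; 1 = growth at the plate median or of vehicle wells; lower values mean less growth of the strain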
Settings: growth OD

Measured: normalized growth

COC(C)(C)CCC[C@H](C)C/C=C/C(C)=C/C(=O)OC(C)C
inactive: S. cerevisiae deletion strains, locus YJR075W, strain HOC1, active compounds read low 1.02 | S. cerevisiae deletion strains, locus YKL009W, strain mrt4, active compounds read low 0.979 | S. cerevisiae deletion strains, locus YKL068W, active compounds read low 1.01 | S. cerevisiae deletion strains, locus YKL085W, strain MDH1 (second series), active compounds read low 1 | S. cerevisiae deletion strains, locus YKL085W, strain MDH1, active compounds read low 1 | S. cerevisiae deletion strains, locus YKL160W, strain elf1, active compounds read low 1.02 | S. cerevisiae deletion strains, locus YKL190W, strain CNB1, active compounds read low 0.985 | S. cerevisiae deletion strains, locus YKR001C, strain vps1, active compounds read low 1.03 | S. cerevisiae deletion strains, locus YKR026C, strain gcn3, active compounds read low 1.02 | S. cerevisiae deletion strains, locus YKR091W, strain srl3, active compounds read low 1.02 | S. cerevisiae deletion strains, locus YLL001W, strain dnm1, active compounds read low 1.01 | S. cerevisiae deletion strains, locus YLL026W, active compounds read low 1.01 | S. cerevisiae deletion strains, locus YLL041C, strain sdh2, active compounds read low 1 | S. cerevisiae deletion strains, locus YLR027C, strain aat2, active compounds read low 1.01 | S. cerevisiae deletion strains, locus YLR039C, strain RIC1, active compounds read low 1.04 | S. cerevisiae deletion strains, locus YLR058C, strain SHM2, active compounds read low 1 | S. cerevisiae deletion strains, locus YLR102C, strain apc9, active compounds read low 1.02 | S. cerevisiae deletion strains, locus YLR113W, strain HOG1, active compounds read low 0.971 | S. cerevisiae deletion strains, locus YLR221C, strain rsa3, active compounds read low 0.973 | S. cerevisiae deletion strains, locus YLR258W, strain gsy2, active compounds read low 1.03 | S. cerevisiae deletion strains, locus YLR262C, strain YPT6 (second series), active compounds read low 0.953 | S. cerevisiae deletion strains, locus YLR262C, strain YPT6, active compounds read low 1.06 | S. cerevisiae deletion strains, locus YLR268W, strain sec22, active compounds read low 1.05 | S. cerevisiae deletion strains, locus YLR320W, strain mms22, active compounds read low 0.992 | S. cerevisiae deletion strains, locus YLR330W, strain CHS5, active compounds read low 1.01 | S. cerevisiae deletion strains, locus YLR342W, strain FKS1 (second series), active compounds read low 1.02 | S. cerevisiae deletion strains, locus YLR342W, strain FKS1, active compounds read low 1.01 | S. cerevisiae deletion strains, locus YLR357W, strain rsc2, active compounds read low 1.01 | S. cerevisiae deletion strains, locus YLR370C, strain arc18, active compounds read low 0.997 | S. cerevisiae deletion strains, locus YLR371W, strain rom2, active compounds read low 1.04 | S. cerevisiae deletion strains, locus YLR384C, strain iki3, active compounds read low 1 | S. cerevisiae deletion strains, locus YLR418C, strain cdc73, active compounds read low 1.05 | S. cerevisiae deletion strains, locus YML016C, strain PPZ1, active compounds read low 1.02 | S. cerevisiae deletion strains, locus YML032C, strain rad52, active compounds read low 1.03 | S. cerevisiae deletion strains, locus YML120C, strain ndi1, active compounds read low 1.01 | S. cerevisiae deletion strains, locus YML124C, strain tub3, active compounds read low 1.03 | S. cerevisiae deletion strains, locus YMR058W, strain fet3, active compounds read low 1.01 | S. cerevisiae deletion strains, locus YMR078C, strain ctf18, active compounds read low 1.02 | S. cerevisiae deletion strains, locus YMR125W, strain sto1, active compounds read low 1.02 | S. cerevisiae deletion strains, locus YMR129W, active compounds read low 1.01 | S. cerevisiae deletion strains, locus YMR205C, strain PFK2, active compounds read low 0.979 | S. cerevisiae deletion strains, locus YMR223W, strain ubp8, active compounds read low 1.02 | S. cerevisiae deletion strains, locus YMR231W, strain pep5, active compounds read low 1.03 | S. cerevisiae deletion strains, locus YMR263W, strain SAP30, active compounds read low 1.01 | S. cerevisiae deletion strains, locus YMR307W, strain GAS1, active compounds read low 1 | S. cerevisiae deletion strains, locus YNL067W, strain RPL9B, active compounds read low 1.01 | S. cerevisiae deletion strains, locus YNL071W, strain lat1, active compounds read low 1.01 | S. cerevisiae deletion strains, locus YNL128W, strain TEP1, active compounds read low 1.01 | S. cerevisiae deletion strains, locus YNL153C, strain GIM3, active compounds read low 1.01 | S. cerevisiae deletion strains, locus YNL183C, strain NPR1, active compounds read low 0.891 | S. cerevisiae deletion strains, locus YNL209W, strain ssb2, active compounds read low 0.998 | S. cerevisiae deletion strains, locus YNL233W, strain BNI4, active compounds read low 1.02 | S. cerevisiae deletion strains, locus YNL248C, strain rpa49, active compounds read low 0.996 | S. cerevisiae deletion strains, locus YNL250W, strain rad50, active compounds read low 1.03 | S. cerevisiae deletion strains, locus YNL271C, strain bni1, active compounds read low 1.03 | S. cerevisiae deletion strains, locus YNL298W, strain CLA4, active compounds read low 1.03 | S. cerevisiae deletion strains, locus YNL307C, strain MCK1, active compounds read low 1.04 | S. cerevisiae deletion strains, locus YNL322C, strain KRE1 (second series), active compounds read low 1.05 | S. cerevisiae deletion strains, locus YNL322C, strain KRE1, active compounds read low 1 | S. cerevisiae deletion strains, locus YNR049C, strain mso1, active compounds read low 1.02 | S. cerevisiae deletion strains, locus YNR052C, strain pop2, active compounds read low 1.02 | S. cerevisiae deletion strains, locus YOL006C, strain TOP1, active compounds read low 1.07 | S. cerevisiae deletion strains, locus YOL012C, strain htz1 1.31 | S. cerevisiae deletion strains, locus YOL147C, strain pex11, active compounds read low 1.02 | S. cerevisiae deletion strains, locus YOR001W, strain rrp6, active compounds read low 0.987 | S. cerevisiae deletion strains, locus YOR061W, strain CKA2, active compounds read low 1.01 | S. cerevisiae deletion strains, locus YOR069W, strain VPS5, active compounds read low 1 | S. cerevisiae deletion strains, locus YOR070C, strain gyp1, active compounds read low 0.993 | S. cerevisiae deletion strains, locus YOR080W, strain dia2, active compounds read low 1.02 | S. cerevisiae deletion strains, locus YOR083W, strain WHI5, active compounds read low 1.01 | S. cerevisiae deletion strains, locus YOR106W, strain vam3, active compounds read low 0.948 | S. cerevisiae deletion strains, locus YOR136W, strain idh2, active compounds read low 1.02 | S. cerevisiae deletion strains, locus YOR144C, strain elg1, active compounds read low 1.02 | S. cerevisiae deletion strains, locus YOR184W, strain ser1, active compounds read low 1.04 | S. cerevisiae deletion strains, locus YOR231W, strain MKK1, active compounds read low 0.984 | S. cerevisiae deletion strains, locus YOR265W, strain rbl2, active compounds read low 1.03 | S. cerevisiae deletion strains, locus YOR270C, strain vph1, active compounds read low 0.931 | S. cerevisiae deletion strains, locus YOR290C, strain snf2, active compounds read low 1.08 | S. cerevisiae deletion strains, locus YOR316C, strain cot1, active compounds read low 1.02 | S. cerevisiae deletion strains, locus YPL051W, strain arl3, active compounds read low 1 | S. cerevisiae deletion strains, locus YPL055C, strain LGE1, active compounds read low 1.01 | S. cerevisiae deletion strains, locus YPL078C, strain atp4, active compounds read low 1 | S. cerevisiae deletion strains, locus YPL106C, strain sse1, active compounds read low 1.05 | S. cerevisiae deletion strains, locus YPL240C, strain hsp82, active compounds read low 1.01 | S. cerevisiae deletion strains, locus YPL241C, strain CIN2, active compounds read low 0.999 | S. cerevisiae deletion strains, locus YPL256C, strain CLN2, active compounds read low 0.992 | S. cerevisiae deletion strains, locus YPR119W, strain clb2, active compounds read low 1.02 | S. cerevisiae deletion strains, locus YPR141C, strain kar3, active compounds read low 1.03 | S. cerevisiae deletion strains, locus YPR163C, strain tif3, active compounds read low 1.04 | S. cerevisiae deletion strains, locus YPR167C, strain met16, active compounds read low 1.02 | S. cerevisiae deletion strains, strain wtn01, active compounds read low 1.05 | S. cerevisiae strains, strain wild type, active compounds read low 1.01
